Experiment [1] is described as follows: Nuclear factor erythroid 2-related factor 2/antioxidant responsive element (Nrf2/ARE) small molecule agonists: qHTS cell viability counter screen in human keratinocytes (AID 1919968; active means well fitted curve in the direction sought with a large enough effect in the repeat runs; an effect the other way counts as inactive or inconclusive; further: nearly all actives have a fitted effect of over 55% in size). The procedure, abridged:
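Viability counter-screen: KeratinoSens reporter cells, DMSO-delivered compounds, 23 h at 37 C, CellTiter-Fluor fluorescence.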

Experiment [2] in a line: Nuclear factor erythroid 2-related factor 2/antioxidant responsive element (Nrf2/ARE) small molecule agonists: luciferase reporter gene qHTS assay in human keratinocytes (AID 1919969). Further: nearly all actives have a fitted effect of over 35% in size.
Experiment [3] has as its target Gonadotropin-releasing hormone receptor (Homo sapiens) (UniProt P30968). Kind of experiment: Human gonadotropin-releasing hormone receptor (GnRHR) small molecule agonists, calcium flux assay in GnRHR-HEK293 cells (AID 1920063). Further: nearly all actives have a fitted effect of over 35% in size. The gist of the method:
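Tox21-format agonist screen using human GnRHR-expressing HEK293 cells and a fluorescent calcium dye; kinetic 3-min fluorescence reading after compound addition, 15-point concentration series run in triplicate.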

In experiment [4] the target is KiSS-1 receptor (Homo sapiens) (UniProt Q969F8). Put plainly: Human kisspeptin (KISS1R) small molecule agonists, calcium flux assay in KISS1R-HEK293 cells (AID 1920064; active means well fitted curve in the direction sought with a large enough effect in the repeat runs; an effect the other way counts as inactive or inconclusive). The gist of the method: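 Intracellular calcium mobilization in KISS1R-HEK293 cells was recorded by fluorescence (Ex/Em 480/540) for 3 min following compound addition to cells pre-loaded 1 h with calcium dye.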

The nature of experiment [5]: G protein-coupled receptor (GPCR) small molecule agonists, calcium flux assay: HEK293 wild type cell line counter screen (AID 1920065). The procedure, abridged:
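In this agonist-mode screen, ATP is the positive control and DMSO the vehicle. Cells grow 18 h before a 1 h dye incubation at 37 C; signal is taken at Ex/Em 480/540 over 3 min.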

Experiment [6] in a line: p53 small molecule agonists, cell-based qHTS assay with human liver microsomes (AID 1963577).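 Further: p53 response element beta-lactamase reporter cells with liver microsomes plus NADPH.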 The gist of the method:
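Reporter activation was measured by LiveBLAzer fluorescence intensity in p53RE-bla cells, which had been exposed to compounds for 16 h at 37 C alongside 0.5 mg/mL human liver microsomes and 0.5 mg/mL NADPH (final concentrations).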

Experiment [7] is described as follows: p53 small molecule agonists, cell-based qHTS assay with rat liver microsomes (AID 1963578). The gist of the method: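 Compound in DMSO added to p53RE-bla cells 5 h post-plating; rat microsomes/NADPH 0.5 mg/mL final; 16 h, 37 C; LiveBLAzer 2 h RT.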
Experiment [8] can be described thus: p53 small molecule agonists, cell-based qHTS assay with human liver microsomes: qHTS cell viability counter screen (AID 1963579). Further: nearly all actives have a fitted effect of over 45% in size. The procedure, abridged:
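HLM-supplemented (0.5 mg/mL final) and NADPH-supplemented (0.5 mg/mL final) p53RE-bla cultures, 4,000 cells per well, were dosed with compounds in DMSO for 16 h at 37 C; luminescent ATP detection (CellTiter-Glo, 30 min, room temperature) quantified surviving cells.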

A short description of experiment [9]: p53 small molecule agonists, cell-based qHTS assay with rat liver microsomes: qHTS cell viability counter screen (AID 1963580). Further: nearly all actives have a fitted effect of over 45% in size. The procedure, abridged: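 p53RE-bla HCT-116 cells (4,000/well) rested 5 h at 37 C, then given Tox21 compounds in DMSO with rat liver microsomes (0.5 mg/mL final) plus NADPH (0.5 mg/mL final) for 16 h at 37 C. Viability read by CellTiter-Glo luminescence after 30 min at room temperature.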

Experiment [10] can be described thus: p53 small molecule agonists, cell-based qHTS assay: qHTS cell viability counter screen (AID 1963581). Further: nearly all actives have a fitted effect of over 45% in size. The gist of the method: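 Compounds are pinned onto HCT-116 p53RE-bla cells and left 16 h at 37 C. Following the reporter FRET read, ATP is quantified by CellTiter-Glo luminescence after 30 min at room temperature.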
A short description of experiment [11]: p53 small molecule agonists, cell-based qHTS assay (AID 1963582; active means well fitted activation curve with a large enough effect in the signal ratio in the repeat runs, not every such curve was filed as active; the % refers to the signal ratio; further: potency means the concentration at half of the fitted maximal effect). The gist of the method: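 Agonist activity was scored from beta-lactamase FRET fluorescence in p53RE-bla cells treated 16 h at 37 C with compounds in DMSO, substrate incubation being 2 h at room temperature.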
The target of experiment [12] is 5-hydroxytryptamine receptor 2A (Homo sapiens) (UniProt P28223). Kind of experiment: 5-hydroxytryptamine receptor 2A (HTR2A) small molecule antagonists, cell-based qHTS assay (AID 1963586). Further: nearly all actives have a fitted effect of over 45% in size. The procedure, abridged:
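Antagonist-mode intracellular calcium assay: DOI (4 nM) added after 5 min compound pre-incubation at room temperature to dye-loaded HTR2A-CHO cells. Fluorescence followed for 3 min, sampled every second.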

For experiment [13] the target is unchanged. Put plainly: 5-hydroxytryptamine receptor 2A (HTR2A) small molecule agonists, cell-based qHTS assay (AID 1963587). Further: nearly all actives have a fitted effect of over 30% in size. The procedure, abridged: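 HTR2A-CHO cells, plated 18 h at 37 C/5% CO2, dye-loaded 1 h at 37 C; compounds in DMSO added by pin tool (agonist mode). Intracellular calcium flux read as kinetic fluorescence on FDSS over 2 min at 1 s intervals.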

In experiment [14] the target is Muscarinic acetylcholine receptor M1 (Homo sapiens) (UniProt P11229). Kind of experiment: Cholinergic receptor muscarinic 1 (CHRM1) small molecule antagonists, cell-based qHTS assay (AID 1963588). Further: nearly all actives have a fitted effect of over 40% in size. The gist of the method: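 CHRM1-CHO calcium-flux assay, antagonist mode. Cells were seeded 18 h, dye-loaded 1 h at 37 C and given compound for 5 min at RT, then acetylcholine was added at 50nM. FDSS fluorescence was read 3 min; 15 concentrations, three runs.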

For experiment [15] the target is unchanged. Put plainly: Cholinergic receptor muscarinic 1 (CHRM1) small molecule agonists, cell-based qHTS assay (AID 1963589). Further: nearly all actives have a fitted effect of over 35% in size. The procedure, abridged: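 Stable CHRM1-CHO cells (human receptor) were incubated 18 h, dye-loaded for 1 h at 37 C and exposed to test compounds for agonist activity, with calcium-dependent fluorescence followed kinetically.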
Experiment [16] can be described thus: cAMP Responsive Elements (CRE) small molecule agonists, cell-based qHTS assay (AID 1963590). The procedure, abridged:
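FRET-based beta-lactamase readout (LiveBLAzer B/G, 2 h RT) quantified CRE activation in HEK 293T CRE-bla cells after 3 h treatment with DMSO-dissolved compounds.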

For experiment [17], the target named is Beta-2 adrenergic receptor (Homo sapiens) (UniProt P07550). Put plainly: Adrenergic beta2 receptor (ADRB2) small molecule antagonists, cell-based qHTS assay (AID 1963592). Further: nearly all actives have a fitted effect of over 50% in size. Further: potency means the concentration at half of the fitted maximal effect. The gist of the method: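 Cells (CHO, stable ADRB2 overexpression) incubated 18-20hr at 37C; compounds added from DMSO; agonist mix (1nM isoproterenol, 100uM IBMX, 25uM Ro-20-1724) added; 0.5hr RT; d2-cAMP and anti-cAMP-cryptate added; 1hr RT; 665/615 nm read.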

Experiment [18] concerns the target D(2) dopamine receptor (Homo sapiens) (UniProt P14416). Put plainly: Dopamine D2 receptor (DRD2) small molecule antagonists, cell-based qHTS assay (AID 1963595; active means well fitted inhibition curve with a large enough effect in the signal ratio in the repeat runs, with a control signal flat; the % refers to the signal ratio). The procedure, abridged: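 Human DRD2 antagonist qHTS measuring cAMP by HTRF. The cells are exposed to compound for 10 min, then to NKH477 (200 nM) and quinpirole (12 nM) for 30 min at RT, with Ro20-1724 (0.1 mM) present throughout.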

The target is the same in experiment [19]. Kind of experiment: Dopamine D2 receptor (DRD2) small molecule agonists, cell-based qHTS assay (AID 1963594). Further: nearly all actives have a fitted effect of over 35% in size. The gist of the method: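 HEK293 cells stably expressing DRD2 were cultured 24 h at 37 C, then given Ro20-1724 (0.1 mM final) and compounds for 10 min at room temperature. NKH477 (200nM) was then added for 30 min. cAMP was read by HTRF.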
Experiment [20] in a line: cAMP Responsive Elements (CRE) small molecule antagonists, cell-based qHTS assay (AID 1963591; active means well fitted inhibition curve with a large enough effect in the signal ratio in the repeat runs, not every such curve was filed as active; the % refers to the signal ratio). The procedure, abridged: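 qHTS in CRE-bla HEK 293T cells: compound in DMSO, then 0.25 uM NKH477 (final), 3 h at 37 °C/5% CO2; beta-lactamase FRET read-out after 2 h substrate incubation.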

Values without a mark were called inactive. Records with an inconclusive call do not appear. Calls of active or inactive are those of the source. Unless noted, the call rests on the fitted dose curve.

Muscarinic acetylcholine receptor M1 (Homo sapiens), sequence (P11229 whole entry, looked up): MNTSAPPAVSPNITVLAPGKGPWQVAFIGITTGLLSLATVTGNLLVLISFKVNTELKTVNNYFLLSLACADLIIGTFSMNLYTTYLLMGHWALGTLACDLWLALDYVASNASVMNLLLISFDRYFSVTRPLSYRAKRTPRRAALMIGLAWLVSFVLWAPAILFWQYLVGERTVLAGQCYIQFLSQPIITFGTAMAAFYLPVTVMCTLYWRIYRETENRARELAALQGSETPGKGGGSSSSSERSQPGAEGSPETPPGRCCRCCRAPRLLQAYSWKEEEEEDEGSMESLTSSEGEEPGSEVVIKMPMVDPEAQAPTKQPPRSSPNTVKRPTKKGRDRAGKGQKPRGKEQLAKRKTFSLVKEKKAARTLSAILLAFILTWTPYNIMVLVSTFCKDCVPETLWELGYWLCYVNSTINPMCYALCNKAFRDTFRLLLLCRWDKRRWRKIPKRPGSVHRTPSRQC
D(2) dopamine receptor (Homo sapiens), sequence (P14416 whole entry, looked up): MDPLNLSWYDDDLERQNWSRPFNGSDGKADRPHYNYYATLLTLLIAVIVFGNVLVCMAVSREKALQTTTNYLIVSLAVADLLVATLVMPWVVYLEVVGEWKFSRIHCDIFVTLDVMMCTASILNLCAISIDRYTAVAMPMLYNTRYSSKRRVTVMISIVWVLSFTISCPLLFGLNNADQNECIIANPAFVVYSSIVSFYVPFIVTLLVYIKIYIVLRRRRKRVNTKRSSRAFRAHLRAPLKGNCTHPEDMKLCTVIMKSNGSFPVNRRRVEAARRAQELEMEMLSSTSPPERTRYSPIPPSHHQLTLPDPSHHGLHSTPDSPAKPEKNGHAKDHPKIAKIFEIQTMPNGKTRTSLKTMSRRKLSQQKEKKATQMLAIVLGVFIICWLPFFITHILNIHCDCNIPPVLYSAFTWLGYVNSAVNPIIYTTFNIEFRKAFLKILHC
Beta-2 adrenergic receptor (Homo sapiens), sequence (P07550 whole entry, looked up): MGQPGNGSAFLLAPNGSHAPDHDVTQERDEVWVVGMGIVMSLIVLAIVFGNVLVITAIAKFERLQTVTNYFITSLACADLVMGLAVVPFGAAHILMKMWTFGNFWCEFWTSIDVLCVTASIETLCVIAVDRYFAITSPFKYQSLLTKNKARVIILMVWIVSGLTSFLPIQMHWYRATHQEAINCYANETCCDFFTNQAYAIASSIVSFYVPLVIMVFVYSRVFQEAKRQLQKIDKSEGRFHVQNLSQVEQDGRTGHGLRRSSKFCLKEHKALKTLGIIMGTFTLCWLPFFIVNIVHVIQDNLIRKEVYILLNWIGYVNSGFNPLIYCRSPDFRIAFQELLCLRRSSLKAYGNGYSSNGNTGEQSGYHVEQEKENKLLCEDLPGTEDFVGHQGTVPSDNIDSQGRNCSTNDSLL
Gonadotropin-releasing hormone receptor (Homo sapiens), sequence (P30968 whole entry, looked up): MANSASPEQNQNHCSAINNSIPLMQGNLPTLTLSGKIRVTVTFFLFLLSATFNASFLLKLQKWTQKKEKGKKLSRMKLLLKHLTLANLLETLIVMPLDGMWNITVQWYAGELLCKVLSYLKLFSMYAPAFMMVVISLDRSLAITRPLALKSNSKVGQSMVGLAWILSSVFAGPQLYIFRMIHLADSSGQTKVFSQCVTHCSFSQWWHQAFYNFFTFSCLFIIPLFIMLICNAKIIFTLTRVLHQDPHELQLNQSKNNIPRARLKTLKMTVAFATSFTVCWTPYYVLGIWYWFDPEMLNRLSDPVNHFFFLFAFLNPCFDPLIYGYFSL
5-hydroxytryptamine receptor 2A (Homo sapiens), sequence (P28223 whole entry, looked up): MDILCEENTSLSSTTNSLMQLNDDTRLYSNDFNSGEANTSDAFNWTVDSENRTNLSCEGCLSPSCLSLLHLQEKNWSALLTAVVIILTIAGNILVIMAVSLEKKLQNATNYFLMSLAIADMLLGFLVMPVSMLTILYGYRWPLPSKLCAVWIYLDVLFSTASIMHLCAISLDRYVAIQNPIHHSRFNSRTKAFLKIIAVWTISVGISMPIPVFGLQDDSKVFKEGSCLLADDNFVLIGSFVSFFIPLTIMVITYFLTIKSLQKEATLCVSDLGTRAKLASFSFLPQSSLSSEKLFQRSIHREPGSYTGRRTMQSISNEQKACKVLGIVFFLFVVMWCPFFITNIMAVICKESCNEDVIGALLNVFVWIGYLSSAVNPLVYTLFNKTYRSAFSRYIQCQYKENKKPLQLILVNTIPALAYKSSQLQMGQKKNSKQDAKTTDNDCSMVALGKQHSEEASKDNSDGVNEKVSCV
KiSS-1 receptor (Homo sapiens), sequence (Q969F8 whole entry, looked up): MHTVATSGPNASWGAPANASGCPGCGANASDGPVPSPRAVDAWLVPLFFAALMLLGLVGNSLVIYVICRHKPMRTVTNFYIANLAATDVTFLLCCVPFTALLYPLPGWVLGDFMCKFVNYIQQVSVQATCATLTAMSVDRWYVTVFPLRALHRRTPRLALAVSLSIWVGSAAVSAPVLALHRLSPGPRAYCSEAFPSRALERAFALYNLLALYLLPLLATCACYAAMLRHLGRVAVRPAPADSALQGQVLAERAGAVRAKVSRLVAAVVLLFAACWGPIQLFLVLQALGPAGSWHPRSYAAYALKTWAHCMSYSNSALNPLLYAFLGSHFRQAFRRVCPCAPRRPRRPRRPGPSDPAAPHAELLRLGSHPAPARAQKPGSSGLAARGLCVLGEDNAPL

As for `CN1C(=O)c2ccc([N+](=O)[O-])cc2C1=O`, the Potency entry in experiment [1], in experiment [2], in experiment [3], in experiment [6], in experiment [7] and in [8] was “inactive” each time. Also, the Potency result in experiment [9], in [10], in experiment [11], in experiment [12], in experiment [13] and in [14] was “inactive” each time. Further, the Potency entry in experiment [15], in [16], in experiment [17] and in [18] was “inactive” in each case. Besides, the result in experiment [4] and in experiment [5] was inactive.
As for `CC(C)=CC(=O)O`, the Potency result in [1], in experiment [2], in [3], in experiment [6], in experiment [7] and in [8] was “inactive” each time. The Potency result in experiment [9], in experiment [10], in [11], in experiment [12], in experiment [13] and in [14] was “inactive” each time. Also, the Potency entry in [15], in experiment [16], in [17], in experiment [19] and in experiment [18] was “inactive” in each case. For the same molecule, the result in [4] and in experiment [5] was inactive.
As for `Cc1cc(C)c(NC(=O)CN(CC(=O)O)CC(=O)O)c(C)c1Br`, the Potency entry in experiment [1], in experiment [2], in [3], in [6], in experiment [7] and in experiment [8] was “inactive” each time. Further, the Potency result in experiment [9], in experiment [10], in experiment [11], in experiment [12], in [13] and in [14] was “inactive” throughout. Besides, the Potency result in experiment [15], in experiment [20], in [17] and in [18] was “inactive” each time. Moreover, the outcome in experiment [4] and in experiment [5] was inactive.
For `Cc1ccc2c(Cl)cc(Cl)c(O)c2n1`, the Potency result in experiment [1], in experiment [2], in experiment [3], in [6], in experiment [7] and in experiment [8] was “inactive” in each case. Moreover, the Potency result in experiment [9], in experiment [10], in experiment [11], in experiment [12], in [13] and in experiment [14] was “inactive” each time. For the same molecule, the Potency entry in [15], in experiment [16], in experiment [17], in experiment [19] and in experiment [18] was “inactive” in each case. For the same molecule, the result in [4] and in experiment [5] was inactive.
For `Cc1ccsc1C(=CCCN1CCC[C@@H](C(=O)O)C1)c1sccc1C`, the Potency result in experiment [1], in experiment [2], in experiment [3], in experiment [6], in [7] and in [8] was “inactive” each time. Besides, the Potency entry in experiment [9], in experiment [10], in experiment [12], in experiment [13], in experiment [14] and in experiment [15] was “inactive” throughout. The Potency result in experiment [17], in experiment [19] and in experiment [18] was “inactive” each time. Besides, the outcome in experiment [4] and in experiment [5] was inactive. In addition, the Potency in [11] is 0.5 µM (active).
`O=C(Nc1ccccc1)Nc1ccccc1`: the Potency result in experiment [1], in [2], in experiment [3], in experiment [6], in experiment [7] and in [8] was “inactive” in each case. The Potency result in [9], in experiment [10], in [11], in [12], in experiment [13] and in [14] was “inactive” throughout. The Potency result in [15], in [16], in experiment [19] and in experiment [18] was “inactive” throughout. The outcome in experiment [4] and in experiment [5] was inactive. Further, the Potency in [17] was 68.9 µM (active).

Source of the values: PubChem BioAssay (Tox21).
